The source of these data is PubChem BioAssay AID1347416 (National Center for Advancing Translational Sciences (NCATS), 2020).

Out of some 4,100 compounds screened, about 1,600 (39%) were called active. Inconclusive results (about 25%) are left out. The list shows a part of the results. Values without a mark were called inactive. Calls come from the whole dose curve; as a rule, active = well fitted inhibition curve with a large enough effect; inconclusive = small, poorly fitted or top-dose-only effect; inactive = no such curve, though single readings can be large or run the other way.
% is set by controls: 0 for no effect and ±100 for the full control effect; potency is the fitted concentration of half-maximal effect.

The test in a line: qHTS Validation assay for Inhibitors of Plasmodium falciparum Dd2 growth in vitro. Note: nearly all actives have a fitted effect of over 70% in size. Particulars: P. falciparum Dd2 in RBCs, SYBR Green growth, 72 h; series mostly up to 28.7 µM; activity change, negative = inhibition: at the top concentration. The source says: Malaria, a parasitic disease spread to humans through the bite of a Plasmodium infected Anopheles mosquito, continues to be a global health burden affecting millions of people, with an estimated 228 million cases and 405,000 deaths in 2018. Concerns about safety and limitations of current antimalarial treatments strongly emphasize the need to develop new therapeutic options. The scarce number of chemotypes and validated drug targets with efficacy against the liver stage, have hindered development of new antimalarials. To address this, a chemoprophylactic drug discovery effort was conducted through a combined phenotypic high-throughput asexual blood stage and liver stage screen, providing a robust foundation to identify liver-stage active lead chemotypes. Compounds were initially screened against Plasmodium falciparum Dd2 strain parasites using a in vitro SYBRGreen-1 based 72 hr proliferation assay to identify novel chemotypes to advance to liver stage assays. NIH/NCATS Early Translation Branch Assay Submitter (PI): Anton Simeonov Ph.D.
[…] Assay Protocol: PROTOCOL TABLE (as described by Inglese et al., 2007) SEQUENCE No. (e.g., 1, 2, 3, etc.); PARAMETER (e.g., Cells, Incubation, Reagent, etc.); VALUE; DESCRIPTION SEQUENCE, Parameter, Description 1; Reagent; 3 uL complete malaria growth medium, 1536 TC treated Black clear bottom plate 2; Controls; 23 nL positive control artesunate (300 nM final) to column 1; Neutral control DMSO to columns 2-4 3; Compound; 23 nL of compounds in dose response concentration (29 uM to 0.5 nM final) 4; Reagent; 5 uL malaria infected red blood cells (2.5% hematocrit final, 0.3% parasitemia 5; Time; 72 hours at 37C (5% O2, 5% CO2, 90% N2; 95% Rh) 6; Reagent; 2 uL lysis buffer/SYBRGreen-1, 25 sec shake immediately following dispense 7; Time; ~16 hours at 37C (5% O2, 5% CO2, 90% N2; 95% Rh) 8; Detector; EnVision (PerkinElmer) bottom read at 485/14nm excitation and 535/25 nm emission NOTES (numbers refer to sequence above): 1; Complete Malaria Growth Media: 1X RPMI-1640 w/L-glutamine, 5.5g/L Albumax II, 367 uM Hypoxanthine, 25 mM HEPES, 0.25% Sodium Bicarbonate, 35 uM Gentamicin sulfate 2; Controls were added using the Kalypsis Pintool (Wako USA) equipped with 1536 pinhead 3; Compounds were added in a 7-point, titration with a high final concentration of 29 uM by Pintool from seven inter-plate titrations of library plates and two DMSO control plates at the beginning and end (see Yasgar et al., 2008). 4; Red blood cells infected with Plasmodium falciparum Dd2 parasites were used. 6; Lysis buffer: 20 mM Tris-HCl, 10 mM EDTA, 0.16% Saponin, 1.6% Triton-X, 10X SYBR Green. REFERENCE: Inglese J, Shamu CE, Guy RK. 2007. Reporting data from high-throughput screening of small-molecule libraries. Nat Chem Biol. doi:10.1038/nchembio0807-438 Yasgar A, Shinn P, Jadhav A, Auld D, Michael S, Zheng W, Austin CP, Inglese J, Simeonov A. 2008. Compound Management for Quantitative High-Throughput Screening. J Lab Autom 13:79-89. doi:10.1016/j.jala.2007.12.004
On to `CC(C)(C)CN1CCC2(COc3ccncc3S(=O)(=O)N2)C1` (centres undefined), for which the “activity change, negative = inhibition” value was 55.1%.
`Cn1nc(C2CCCCC2)cc1[C@H]1CN2CC[C@H]1C[C@@H]2CNC(=O)c1cccs1`: the Potency was 13.7 µM (active).
Turning to `Oc1ccc(Br)cc1CN1CCN(c2ccccc2)CC1`, the Potency was 2.11 µM (active).
In the case of `C#C[C@H]1CN2CC[C@H]1C[C@@H]2CNCc1ccc(F)c(F)c1`, the Potency is 13.7 µM (active).
On the same count and under the same terms, to `CCC(CC)c1cc([C@H]2CN3CC[C@H]2C[C@@H]3CNC(=O)NCc2ccccc2)nc(-c2ccncc2)n1` belongs 4.22 µM (active); to `Oc1ccc(Cl)cc1CN1CCN(Cc2ccccc2)CC1`, 0.944 µM (active); to `C[n+]1c2ccccc2nc2ccc(NCCO)cc21`, 1.19 µM (active).
Regarding `COc1cc2c(cc1Oc1cccc(N(C)C)c1)NC(=O)C21CCN(c2cnccn2)CC1`, the Potency is 1.5 µM (active).
Regarding `COc1cc2c(cc1OCc1ccccc1)N([S+](=O)([O-])c1cccnc1)CC21CCN(C)CC1`, the Potency was 10.6 µM (active).
Take `Cc1nc2c(=O)n(C)c(=O)nc-2n(C)n1`: the Potency was 0.422 µM (active).
Same read-out and setting: to `CC(C)CCNC(=O)c1cc(C(=O)c2cc(F)ccc2O)cn(CCC(C)C)c1=O` belongs 2.11 µM (active); to `CC(C)[C@@]1(NC(=O)[C@@H]2C[C@@H]3c4cccc5[nH]cc(c45)C[C@H]3N(C)C2)O[C@@]2(O)[C@@H]3CCCN3C(=O)[C@H](Cc3ccccc3)N2C1=O`, 2.37 µM (active).
On to `Cc1ccc(S(=O)(=O)NC[C@H]2C[C@@H]3CCN2C[C@@H]3CN2CCc3ccccc32)cc1`, for which the Potency was 13.7 µM (active).
The same measure, in the same setting: the value for `CCOc1c(Cl)cc(CNC(C)C(O)c2ccccc2)cc1OC` (centres undefined) was 6.68 µM (active); that for `Cc1nc(-c2ccco2)cc([C@H]2CN3CC[C@H]2C[C@@H]3CNCc2ccccc2)n1` was 4.33 µM (active); that for `COc1cc2c(cc1OCc1ccccc1)N(C(=O)c1cc3ccccc3n1C)CC21CCN(C)CC1` was 2.11 µM (active).
For the molecule `Cc1c2ccncc2c(C)c2c1[nH]c1ccccc12`, the Potency is 3.35 µM (active).
On the same count and under the same terms, the value for `O=C(C[C@@H]1NCCC[C@H]1O)Cn1cnc2cc(Br)c(Cl)cc2c1=O` was 2.37 µM (active).
In the case of `Cn1nccc1CN1CCC2(CC1)C(=O)Nc1ccccc12`, the “activity change, negative = inhibition” value is -13.6% [at 43.1 µM].
As for `Clc1ccc(C(Cn2ccnc2)OCc2csc3c(Cl)cccc23)c(Cl)c1` (centres undefined), the Potency is 2.37 µM (active).
For `CC(C)(C)c1ccc(NC(=O)OC[C@H]2C[C@@H]3CCN2C[C@@H]3c2cc(C3CCCC3)nc(-c3ccncc3)n2)cc1`, the Potency was 2.11 µM (active).
Still for that read-out and setting: to `C=CC1CN2CCC1CC2C(OC(C)=O)c1ccnc2ccc(OC)cc12` (centres undefined) belongs 1.68 µM (active); to `Oc1c(Cl)cc(Cl)cc1CN1CCN(Cc2ccccc2)CC1`, 0.668 µM (active); to `O[C@H]1[C@H](NCC2CCCC2)[C@@H](c2ccccc2)C[C@H]1O`, 6.11 µM (active).
In the case of `O=C(NC1CN2CCC1CC2)c1ccc(-c2ccc([N+](=O)[O-])cc2)o1` (centres undefined), the “activity change, negative = inhibition” value was 13.2%.
On to `COc1cccc([C@@H]2CCN(Cc3[nH]c4ccccc4c3C)C[C@H]2O)c1`, for which the Potency was 1.5 µM (active).
As to `FC(F)(F)CN1C2CCC1CN(c1nnc(Cl)c3ccccc13)C2`, the Potency is 2.11 µM (active).
In the case of `CNC(=O)Oc1cccc(-c2cn3cc(OC(=O)NC)ccc3n2)c1`, the “activity change, negative = inhibition” value is -2.9%.
As for `COc1cc2c(cc1Oc1ccccc1)NC(=O)C21CCN(c2cnccn2)CC1`, the Potency is 2.17 µM (active).
Still for that read-out and setting: to `CCOc1cccc(CNCCc2c(C)[nH]c3ccc(OC(F)(F)F)cc23)c1O` belongs 2.37 µM (active).
Consider `COc1cc2c(cc1OCC1CC1)NC(=O)C21CCN(C(=O)c2cccnc2)CC1`, for which the “activity change, negative = inhibition” value was 44.2% [at 43.1 µM].
The same measure, in the same setting: the value for `COc1cc2c(cc1Oc1ccccc1)NC(=O)C21CCN(C(=O)c2ccccc2)CC1` was 9.16% [at 43.1 µM].
Take `COC(=O)C1=C(c2ccc(-c3ccccc3)c(F)c2)C[C@@H]2CC[C@H]1N2C(=O)NCc1cccc2ccccc12`: the Potency was 10.6 µM (active).
Same read-out and setting: the value for `CC(NCc1ccc(Cl)cc1Cl)C(O)c1ccccc1` (centres undefined) was 4.73 µM (active).
With `CC(C)CCNC(=O)c1cc(C(=O)c2cc(Br)ccc2O)cn(CCC(C)C)c1=O`, the Potency is 0.944 µM (active).
Turning to `COC1C(=O)N(c2cccc(F)c2)C12CCNCC2` (centres undefined), the Potency was 10.6 µM (active).
For `COc1ccccc1N1CCN(Cc2cc(C)c(C)cc2O)CC1`, the Potency was 0.376 µM (active).
On the same count and under the same terms, to `N#Cc1nn(-c2c(Cl)cc(C(F)(F)F)cc2Cl)c(N)c1S(=O)C(F)(F)F` (centres undefined) belongs 9.44 µM (active); to `COC(=O)C1=C(c2ccc(OC)c(OC)c2)C[C@@H]2CC[C@H]1N2C(=O)NCc1cccc2ccccc12`, 3.35 µM (active); to `Oc1cc2c(cc1CN1CCN(c3ccccc3)CC1)CCC2`, 3.35 µM (active).
On the same count and under the same terms, the value for `O=C(c1cc(C(=O)NCc2ccccc2)c(=O)n(Cc2ccccc2)c1)c1cc(Br)ccc1O` was 4.73 µM (active); that for `COc1ccc(CN2CCCC(C(=O)c3ccc(Cl)cc3)C2)c(O)c1` (centres undefined) was 0.531 µM (active); that for `COc1ccc(-c2cc([C@H]3CN4CC[C@H]3C[C@@H]4CNC(=O)NC3CCCCC3)n(C)n2)cc1` was 1.88 µM (active).
On the same count and under the same terms, the value for `CCN1CCN(Cc2cc(Br)cc(Br)c2O)CC1` was 7.5 µM (active).
Regarding `CN1CCN(C[C@H]2CN3CC[C@H]2C[C@@H]3CNS(=O)(=O)c2ccccc2)CC1`, the “activity change, negative = inhibition” value is 0% [at 43.1 µM].
`CCOc1ccc(CN2C(=O)c3ccccc3Sc3ccc(C(=O)N4CCC5(CC4)OCCO5)cc32)cc1`: the Potency was 4.22 µM (active).
For the molecule `COc1ccc(-c2cn(C[C@H]3C[C@@H]4CCN3C[C@@H]4C(=O)NCc3ccccc3)nn2)cc1`, the “activity change, negative = inhibition” value was -16.3% [at 43.1 µM].
On to `COc1cc2c(cc1OCC1CC1)NC(=O)C21CCN(c2nccs2)CC1`, for which the Potency is 21.7 µM (active).
Take `O=C(NC[C@H]1C[C@@H]2CCN1C[C@@H]2CN1CCC(Cc2ccccc2)CC1)c1ccccc1`: the Potency is 7.69 µM (active).
